Assay outcomes: PubChem, several laboratories
Sampled rows, rich in hits. Any-hit rate of the full collection: about 0.97%.
MEP2 TOR yeast: modulators of MEP2-GFP levels in yeast, primary screen, S. cerevisiae, multiplex flow cytometry, MLPCN library | S. cerevisiae MEP2-GFP strain, 3 h; 100% = DMSO control level | GFP response vs DMSO, % at 10 µM | 0.51% of 330,000 active;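 active = GFP response versus DMSO above a set limit, roughly screen mean plus 3 SD, cut at about 180% in these data; inconclusive = fewer than 70 cells counted for a yeast strain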;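 note: median GFP fluorescence of the barcode-gated MEP2-GFP cells per well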
RPL19A TOR yeast: RPL19A-GFP expression modulators in yeast, primary screen, cell-based, S. cerevisiae, multiplex flow cytometry, MLPCN | S. cerevisiae RPL19A-GFP strain, 3 h; stronger effect = lower value | percent response vs DMSO, % at 10 µM | 0.3% of 330,000 active | AID 2025, 2009;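 active = percent response vs DMSO below 50%; inconclusive = fewer than 70 events counted for the yeast strain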;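 note: median channel GFP fluorescence of the barcoded RPL19A-GFP strain; ratio of sample median GFP to plate DMSO average so 100% = DMSO; lower means less RPL19A-GFP as with rapamycin TOR inhibition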
GASC-1 inh: inhibitors of GASC-1 histone demethylase, primary screen, biochemical, fluorescence, DELFIA europium; Lysine-specific demethylase 4C (Homo sapiens), Q9H3R0; GST-JMJD2C(1-420) H3K9me3 demethylation; inhibition, % at 2.35 µM; 0.069% of 330,000 active;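 active = more than half of a compound's replicate wells show inhibition beyond 50%, single wells judged on their own value; inconclusive = some, but no more than half, of replicates pass 50% inhibition; inactive = no replicate passes 50% inhibition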;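 note: signal counts dimethyl H3K9 product captured on neutravidin plate; 0% = median of DMSO wells and 100% = 0.3 times that DMSO median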
Target sequence (Q9H3R0 1-420 limits assumed): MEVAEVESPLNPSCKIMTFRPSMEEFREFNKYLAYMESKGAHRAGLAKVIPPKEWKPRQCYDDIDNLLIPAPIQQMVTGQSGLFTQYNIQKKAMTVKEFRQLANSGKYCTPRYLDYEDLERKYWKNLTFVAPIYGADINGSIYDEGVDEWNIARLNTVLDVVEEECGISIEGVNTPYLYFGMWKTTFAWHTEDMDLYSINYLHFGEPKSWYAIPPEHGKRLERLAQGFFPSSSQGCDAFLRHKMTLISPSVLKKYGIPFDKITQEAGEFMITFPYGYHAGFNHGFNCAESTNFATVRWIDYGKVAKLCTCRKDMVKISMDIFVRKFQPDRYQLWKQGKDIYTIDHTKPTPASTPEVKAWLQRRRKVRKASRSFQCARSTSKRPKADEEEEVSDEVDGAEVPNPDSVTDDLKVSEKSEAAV
AGP1-GFP MLPCN: modulators of AGP1-GFP expression in yeast TOR pathway, primary screen, cell-based, multiplex flow cytometry, S. cerevisiae, MLPCN library | 3 h; GFP as percent of DMSO wells | GFP response vs DMSO, % at 10 µM | 0.02% of 320,000 active;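 active = GFP response relative to DMSO above a set limit, near screen average plus 3 SD, cut at about 150% in these data; inconclusive = fewer than 70 cells counted for the yeast strain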;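 note: median GFP channel fluorescence of the gated AGP1 strain per well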
CIT2 TOR yeast: modulators of CIT2-GFP expression in yeast, primary screen, S. cerevisiae, GFP fusion, multiplex flow cytometry, MLPCN library | S. cerevisiae CIT2-GFP strain, 3 h; 100 means same as DMSO wells | GFP response vs DMSO, % at 10 µM | 0.065% of 320,000 active | AID 2029, 2009;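 active = GFP response relative to DMSO above a set limit, near the screen mean plus 3 SD, cut at about 150% in these data; inconclusive = Fewer than 70 cells measured for a yeast strain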;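 note: ratio of well median GFP fluorescence to mean of DMSO wells on the plate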
LAP4-GFP MLPCN: modulators of LAP4-GFP expression in yeast, primary screen, S. cerevisiae, multiplex flow cytometry, MLPCN library | 3 h; median GFP as percent of DMSO wells | GFP response vs DMSO, % at 10 µM | 0.34% of 320,000 active;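 active = GFP response vs DMSO above a set limit, about the screen mean plus 3 SD, cut at about 150% in these data; inconclusive = under 70 cell events counted for the yeast strain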
Numbers without * were called inactive; ? = inconclusive; . = no result shown; [ ] = remark or other dose.

SMILES	MEP2 TOR yeast	RPL19A TOR yeast	GASC-1 inh	AGP1-GFP MLPCN	CIT2 TOR yeast	LAP4-GFP MLPCN
O=C1C(CSCc2ccccc2)NC(=S)N1c1ccccc1 (centres undefined)	87	95	-6	97	91	152*
Cc1ccc(/C=C2/NC(=O)N(Cc3ccccc3)C2=O)o1	98	102	-2	96	96	172*
CCCN(c1ccccc1F)S(=O)(=O)c1cc(-c2cc(C)no2)ccc1OC	134	47*	4	13	96	89
S=c1[nH]nc(-c2ccco2)n1/N=C/C(Cl)=C/c1ccccc1	111	90	21	89	94	167*
CCc1ccc(C2=NN(c3ccc(S(N)(=O)=O)cc3)C(c3ccc(F)cc3)C2)cc1 (centres undefined)	202*[may fluoresce violet]	63	-6	.	?	94
COc1ccc([C@H]2CC(=O)C=C(c3ccc4ncccc4c3)C2)cc1OC	98	110	-9	93	95	93
COc1cccc(OC)c1-c1nn2c(-c3ccco3)nnc2s1	100	100	5	94	100	105
Cc1ccc(CCNC(=O)CCS(=O)(=O)c2ccc3c(c2)oc(=O)n3C)cc1	207*[may fluoresce violet]	52	5	?	?	91
O=C(NC1CCCCC1)C(c1ccco1)N(C(=O)c1csnn1)c1cccc(Cl)c1 (centres undefined)	94	98	3	101	98	97
Cc1cc(Br)ccc1NC(=O)CNC(=O)CNc1cccc([N+](=O)[O-])c1	105	112	1	115	102	117
COc1ccc(Cl)cc1NC(=O)CN(C(=O)c1ccco1)C1CCCCC1	101	101	31	98	90	105
Cc1onc(-c2c(Cl)cccc2Cl)c1NC(=O)NNc1ccccc1	107	100	8	105	107	106
CC(C)c1ccc(S(=O)(=O)/N=C2\C=C(NS(=O)(=O)c3ccccc3)C(=O)c3ccccc32)cc1	277*[may fluoresce violet]	25*[may fluoresce violet]	?	?	?	88
CCNC(=S)NNC(=O)c1cc(-c2ccc(OCC)cc2)nc2ccccc12	361*[may fluoresce violet]	22*[may fluoresce violet]	1	?	?	98
COC(=O)c1cc(S(=O)(=O)C(C)C)c(S(C)=O)s1 (centres undefined)	435*[may fluoresce violet]	32*[may fluoresce violet]	6	?	?	78
O=C(Nc1ccc(Cl)cc1)C1CCN(C(=O)c2ccco2)CC1	112	109	-3	104	101	111
CCN1CCN(C(=O)C2CCN(c3nnc(C)c4c(C)n(-c5ccc(C)cc5)nc34)CC2)CC1	140	107	6	97	156*	143
O=c1c2c(-c3cccs3)csc2ncn1/N=C/c1ccc(OC(F)F)cc1	93	94	-2	94	100	93
N#Cc1cc2c(=O)n3ccccc3nc2n(Cc2cccnc2)c1=O	188*[may fluoresce violet]	41*[may fluoresce violet]	4	19	?	81
O=C(NCCNS(=O)(=O)c1ccccc1)N1CCOCC1	95	93	10	103	94	93
COc1ccc(OCC(O)CN2CC(C)OC(C)C2)cc1 (centres undefined)	106	106	0	89	98	93
CCOc1ccccc1NC(=O)NCc1cccnc1	271*[may fluoresce violet]	18*[may fluoresce violet]	8	?	?	69
COc1ccc(C2=CC3=C(Br)C(=O)C(C)(OC(=O)c4ccco4)C(=O)C3=CO2)cc1 (centres undefined)	104	46*[may fluoresce violet]	7	11	?	106
COc1ccccc1CNC(=O)c1cnccn1	186*[may fluoresce violet]	29*[may fluoresce violet]	0	?	?	103
COc1ccc(CCNC(=O)CCc2ccsc2)cc1OC	104	105	8	93	106	95
O=C(O)c1cccc(S(=O)(=O)Nc2ccccc2Cc2ccccc2)c1	265*[may fluoresce violet]	53	21	20	?	96
